Assay in all cases: DAPPL (digital affinity profiling via proximity ligation, sequencing); 10 mM Tris-HCl pH 7.5, 50 mM NaCl, 1 mM DTT, 4% glycerol, room temperature, 30 min; GST-TFs on glutathione beads, 16-mer random dsDNA library, 0.1% formaldehyde crosslink after washing; high values mean tight binding
One assay deals with T1, FEV (Homo sapiens, UniProt Q99581 1-238).
T1 sequence: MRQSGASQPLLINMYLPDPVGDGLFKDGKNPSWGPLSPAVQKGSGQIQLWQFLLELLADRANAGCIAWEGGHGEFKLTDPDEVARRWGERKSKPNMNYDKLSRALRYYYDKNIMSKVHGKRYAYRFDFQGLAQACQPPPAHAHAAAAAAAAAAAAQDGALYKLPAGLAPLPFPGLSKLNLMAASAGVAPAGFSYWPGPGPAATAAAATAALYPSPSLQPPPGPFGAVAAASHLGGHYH
The conditions noted are these: protein: recombinant; tags: N-terminal GST; dsDNA, one strand shown. In a few lines:
(§1)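 Beads coated with glutathione captured GST-fused human transcription factors that had been expressed in yeast, and the factors were then given DNA barcodes and pooled with a tag-only sample. The pools were incubated with 200 nmole of a random double-stranded 16-mer DNA library in Tris/NaCl/DTT/glycerol buffer for 30 min at room temperature, washed, crosslinked with 0.1% formaldehyde and proximity-ligated with BsaI/T4 ligase at 37 °C for 1 h. PCR amplification and Illumina NextSeq500 sequencing came last. Binding signal is each hexamer's read frequency for a factor divided by its frequency for the tag-only sample.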

A further assay concerns the target ETV5 (Homo sapiens, UniProt P41161 1-510). The conditions noted are these: protein: recombinant; tags: N-terminal GST; dsDNA, one strand shown. The method in brief:
as §1

Another assay addresses HSF1 (Homo sapiens, UniProt Q00613 1-529). The following applies: protein: recombinant; tags: N-terminal GST; chain copies: 3; dsDNA, one strand shown. The method in brief: as §1
For another assay, the target named is T2, SPIC (Homo sapiens, UniProt Q8N5J4 1-248).
T2 sequence: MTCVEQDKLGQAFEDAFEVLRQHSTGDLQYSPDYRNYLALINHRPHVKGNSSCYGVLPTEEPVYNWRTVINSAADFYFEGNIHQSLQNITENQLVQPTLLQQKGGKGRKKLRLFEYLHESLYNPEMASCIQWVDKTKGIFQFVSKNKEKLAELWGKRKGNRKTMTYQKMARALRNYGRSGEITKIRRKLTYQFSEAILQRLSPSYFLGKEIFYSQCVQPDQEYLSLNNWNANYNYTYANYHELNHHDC
The following applies: protein: recombinant; tags: N-terminal GST; dsDNA, one strand shown. In a few lines: as §1

The target of another assay is ELF4 (Homo sapiens, UniProt Q99607 1-663). The conditions noted are these: protein: recombinant; tags: N-terminal GST; dsDNA, one strand shown. In a few lines:
as §1

The target of the next assay is T3, ELK4 (Homo sapiens, UniProt P28324-2 1-405).
T3 sequence: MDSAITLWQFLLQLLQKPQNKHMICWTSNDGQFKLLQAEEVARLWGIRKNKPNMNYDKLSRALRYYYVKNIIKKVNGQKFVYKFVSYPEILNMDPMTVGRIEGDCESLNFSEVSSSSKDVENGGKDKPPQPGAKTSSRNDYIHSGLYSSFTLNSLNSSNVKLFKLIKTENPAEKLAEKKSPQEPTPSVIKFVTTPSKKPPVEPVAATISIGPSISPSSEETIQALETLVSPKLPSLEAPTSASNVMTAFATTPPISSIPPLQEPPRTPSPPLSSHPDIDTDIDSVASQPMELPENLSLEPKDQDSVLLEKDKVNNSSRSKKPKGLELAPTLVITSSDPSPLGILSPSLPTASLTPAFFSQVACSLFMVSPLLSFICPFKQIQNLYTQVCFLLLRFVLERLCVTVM
The following applies: protein: recombinant; tags: N-terminal GST; dsDNA, one strand shown. The method in brief:
as §1

A further assay concerns the target T4, ETV2 (Homo sapiens, UniProt O00321 1-342).
T4 sequence: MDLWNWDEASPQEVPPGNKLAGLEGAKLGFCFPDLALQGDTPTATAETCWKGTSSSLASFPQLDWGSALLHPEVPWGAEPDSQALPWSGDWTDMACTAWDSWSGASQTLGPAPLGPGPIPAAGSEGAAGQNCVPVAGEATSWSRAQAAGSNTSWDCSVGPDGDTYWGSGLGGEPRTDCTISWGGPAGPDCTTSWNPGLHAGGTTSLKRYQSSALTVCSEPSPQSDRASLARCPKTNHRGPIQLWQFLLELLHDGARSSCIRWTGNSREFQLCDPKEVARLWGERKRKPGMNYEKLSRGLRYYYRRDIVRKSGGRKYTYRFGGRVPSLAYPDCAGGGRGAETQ
The following applies: protein: recombinant; tags: N-terminal GST; dsDNA, one strand shown. The method in brief:
as §1

A further assay deals with T5, ELF3 (Homo sapiens, UniProt P78545 1-371).
T5 sequence: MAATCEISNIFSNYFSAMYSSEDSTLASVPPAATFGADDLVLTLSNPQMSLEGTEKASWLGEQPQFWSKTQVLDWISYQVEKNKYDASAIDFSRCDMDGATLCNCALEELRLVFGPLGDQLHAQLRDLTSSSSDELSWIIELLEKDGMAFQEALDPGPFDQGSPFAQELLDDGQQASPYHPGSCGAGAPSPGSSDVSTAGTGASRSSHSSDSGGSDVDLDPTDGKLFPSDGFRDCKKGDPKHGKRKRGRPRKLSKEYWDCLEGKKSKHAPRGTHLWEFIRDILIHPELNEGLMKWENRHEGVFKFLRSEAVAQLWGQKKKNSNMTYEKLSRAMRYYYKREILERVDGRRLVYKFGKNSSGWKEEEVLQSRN
The conditions noted are these: protein: recombinant; tags: N-terminal GST; dsDNA, one strand shown. In a few lines: as §1

The target of a further assay is CRX (Homo sapiens, UniProt O43186 1-299). The conditions noted are these: protein: recombinant; tags: N-terminal GST; dsDNA, one strand shown. The method in brief: as §1
The next assay has as its target ETV1 (Homo sapiens, UniProt P50549 1-477). The conditions noted are these: protein: recombinant; tags: N-terminal GST; dsDNA, one strand shown. In a few lines:
as §1

A further assay concerns the target T6, ERF (Homo sapiens, UniProt P50548 1-548).
T6 sequence: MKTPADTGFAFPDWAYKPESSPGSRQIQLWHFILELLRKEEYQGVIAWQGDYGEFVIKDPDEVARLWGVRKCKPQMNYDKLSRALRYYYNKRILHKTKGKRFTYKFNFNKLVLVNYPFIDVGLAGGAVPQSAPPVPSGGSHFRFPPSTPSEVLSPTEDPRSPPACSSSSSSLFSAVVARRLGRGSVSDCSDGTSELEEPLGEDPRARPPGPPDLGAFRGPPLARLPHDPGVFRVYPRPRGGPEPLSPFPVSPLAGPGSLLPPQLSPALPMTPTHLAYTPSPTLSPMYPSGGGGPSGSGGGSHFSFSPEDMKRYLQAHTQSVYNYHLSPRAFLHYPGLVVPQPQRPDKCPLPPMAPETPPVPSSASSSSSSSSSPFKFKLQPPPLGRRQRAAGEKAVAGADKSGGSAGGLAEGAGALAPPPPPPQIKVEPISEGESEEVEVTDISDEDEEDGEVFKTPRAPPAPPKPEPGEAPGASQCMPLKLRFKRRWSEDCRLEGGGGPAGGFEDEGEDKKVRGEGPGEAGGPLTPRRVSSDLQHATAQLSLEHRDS
The following applies: protein: recombinant; tags: N-terminal GST; dsDNA, one strand shown. In a few lines:
as §1

The next assay deals with T7, ETV3L (Homo sapiens, UniProt Q6ZN32 1-361).
T7 sequence: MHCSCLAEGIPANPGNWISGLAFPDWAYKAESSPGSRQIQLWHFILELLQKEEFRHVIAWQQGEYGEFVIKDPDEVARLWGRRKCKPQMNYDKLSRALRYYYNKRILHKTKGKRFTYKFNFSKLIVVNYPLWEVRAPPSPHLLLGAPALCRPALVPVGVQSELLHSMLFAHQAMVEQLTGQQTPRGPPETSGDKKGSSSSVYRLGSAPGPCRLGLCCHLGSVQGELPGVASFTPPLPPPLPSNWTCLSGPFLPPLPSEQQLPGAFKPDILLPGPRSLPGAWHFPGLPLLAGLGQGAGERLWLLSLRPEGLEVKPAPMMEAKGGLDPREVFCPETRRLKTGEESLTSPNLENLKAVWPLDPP
The following applies: protein: recombinant; tags: N-terminal GST; dsDNA, one strand shown. In a few lines:
as §1

Another assay deals with T8, ETS2 (Homo sapiens, UniProt P15036 1-469).
T8 sequence: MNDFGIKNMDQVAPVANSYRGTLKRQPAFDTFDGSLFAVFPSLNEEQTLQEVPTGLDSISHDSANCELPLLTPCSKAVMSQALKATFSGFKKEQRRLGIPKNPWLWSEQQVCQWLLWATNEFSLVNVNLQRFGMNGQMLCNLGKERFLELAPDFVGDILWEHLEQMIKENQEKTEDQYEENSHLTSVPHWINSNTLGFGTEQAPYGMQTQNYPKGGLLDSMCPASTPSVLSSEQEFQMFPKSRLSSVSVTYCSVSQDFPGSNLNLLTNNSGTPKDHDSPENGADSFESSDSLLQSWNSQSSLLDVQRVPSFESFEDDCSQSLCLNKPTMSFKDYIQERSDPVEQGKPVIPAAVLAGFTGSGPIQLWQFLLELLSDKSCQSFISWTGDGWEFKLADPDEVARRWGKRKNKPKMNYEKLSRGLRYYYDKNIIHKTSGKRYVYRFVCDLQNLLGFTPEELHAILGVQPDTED
The following applies: protein: recombinant; tags: N-terminal GST; dsDNA, one strand shown. In a few lines: as §1

A further assay deals with T9, SPDEF (Homo sapiens, UniProt O95238 1-335).
T9 sequence: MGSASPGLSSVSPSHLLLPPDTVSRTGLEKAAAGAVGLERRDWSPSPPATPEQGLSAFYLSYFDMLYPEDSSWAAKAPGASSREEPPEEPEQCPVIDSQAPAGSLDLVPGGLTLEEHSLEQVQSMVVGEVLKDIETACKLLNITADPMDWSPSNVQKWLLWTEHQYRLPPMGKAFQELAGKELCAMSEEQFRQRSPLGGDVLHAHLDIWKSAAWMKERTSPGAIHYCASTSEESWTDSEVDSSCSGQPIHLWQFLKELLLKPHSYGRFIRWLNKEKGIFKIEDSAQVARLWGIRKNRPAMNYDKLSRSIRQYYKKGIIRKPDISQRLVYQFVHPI
The conditions noted are these: protein: recombinant; tags: N-terminal GST; dsDNA, one strand shown. In a few lines: as §1

The target in a further assay is T10, ETV7 (Homo sapiens, UniProt Q9Y603 1-341).
T10 sequence: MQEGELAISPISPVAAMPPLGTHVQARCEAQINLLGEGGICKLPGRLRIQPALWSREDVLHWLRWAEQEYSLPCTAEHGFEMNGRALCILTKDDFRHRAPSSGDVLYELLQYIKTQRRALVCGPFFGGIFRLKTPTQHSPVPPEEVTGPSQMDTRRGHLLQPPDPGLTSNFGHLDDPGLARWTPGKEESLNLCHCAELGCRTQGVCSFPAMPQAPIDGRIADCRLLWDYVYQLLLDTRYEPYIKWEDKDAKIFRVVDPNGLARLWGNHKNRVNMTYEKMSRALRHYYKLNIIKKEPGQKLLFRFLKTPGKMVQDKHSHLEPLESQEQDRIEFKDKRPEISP
The following applies: protein: recombinant; tags: N-terminal GST; dsDNA, one strand shown. The method in brief:
as §1

For a further assay, the target named is T11, ELF5 (Homo sapiens, UniProt Q9UKW6-2 1-255).
T11 sequence: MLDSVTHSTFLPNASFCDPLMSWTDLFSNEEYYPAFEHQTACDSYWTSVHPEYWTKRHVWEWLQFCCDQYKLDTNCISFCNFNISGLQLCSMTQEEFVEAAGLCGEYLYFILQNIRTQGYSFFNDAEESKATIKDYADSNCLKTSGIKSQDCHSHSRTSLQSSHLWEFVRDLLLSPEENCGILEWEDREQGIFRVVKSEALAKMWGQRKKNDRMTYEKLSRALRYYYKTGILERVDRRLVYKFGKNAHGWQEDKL
The conditions noted are these: protein: recombinant; tags: N-terminal GST; dsDNA, one strand shown. The method in brief:
as §1

A further assay concerns the target T12, ETV3 (Homo sapiens, UniProt P41162-2 1-143).
T12 sequence: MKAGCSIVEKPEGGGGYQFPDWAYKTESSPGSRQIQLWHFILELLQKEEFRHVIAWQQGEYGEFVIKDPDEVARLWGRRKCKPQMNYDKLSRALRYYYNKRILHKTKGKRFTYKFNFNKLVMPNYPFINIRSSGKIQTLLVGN
The following applies: protein: recombinant; tags: N-terminal GST; dsDNA, one strand shown. In a few lines: as §1

In a further assay the target is ETV6 (Homo sapiens, UniProt P41212 1-452). The conditions noted are these: protein: recombinant; tags: N-terminal GST; dsDNA, one strand shown. The method in brief: as §1

Data on 1 sequence can be found in publication PMC7862700, “An all-to-all approach to the identification of sequence-specific readers for epigenetic DNA modifications on cytosine”.

Chain of ETV5 (P41161 whole entry): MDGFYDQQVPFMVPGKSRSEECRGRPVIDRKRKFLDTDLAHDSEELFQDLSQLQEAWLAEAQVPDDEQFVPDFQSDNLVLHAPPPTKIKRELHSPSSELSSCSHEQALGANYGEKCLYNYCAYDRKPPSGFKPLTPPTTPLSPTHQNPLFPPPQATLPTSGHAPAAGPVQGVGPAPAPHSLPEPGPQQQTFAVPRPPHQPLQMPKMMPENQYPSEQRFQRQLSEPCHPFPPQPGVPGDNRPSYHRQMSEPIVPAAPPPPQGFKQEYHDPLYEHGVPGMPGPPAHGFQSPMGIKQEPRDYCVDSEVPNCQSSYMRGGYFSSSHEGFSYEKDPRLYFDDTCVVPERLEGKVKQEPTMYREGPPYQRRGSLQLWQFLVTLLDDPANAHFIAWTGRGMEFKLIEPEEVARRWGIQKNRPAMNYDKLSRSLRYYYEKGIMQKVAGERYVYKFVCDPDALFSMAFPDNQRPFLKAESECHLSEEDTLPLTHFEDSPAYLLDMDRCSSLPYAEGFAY
Chain of ELF4 (Q99607 whole entry): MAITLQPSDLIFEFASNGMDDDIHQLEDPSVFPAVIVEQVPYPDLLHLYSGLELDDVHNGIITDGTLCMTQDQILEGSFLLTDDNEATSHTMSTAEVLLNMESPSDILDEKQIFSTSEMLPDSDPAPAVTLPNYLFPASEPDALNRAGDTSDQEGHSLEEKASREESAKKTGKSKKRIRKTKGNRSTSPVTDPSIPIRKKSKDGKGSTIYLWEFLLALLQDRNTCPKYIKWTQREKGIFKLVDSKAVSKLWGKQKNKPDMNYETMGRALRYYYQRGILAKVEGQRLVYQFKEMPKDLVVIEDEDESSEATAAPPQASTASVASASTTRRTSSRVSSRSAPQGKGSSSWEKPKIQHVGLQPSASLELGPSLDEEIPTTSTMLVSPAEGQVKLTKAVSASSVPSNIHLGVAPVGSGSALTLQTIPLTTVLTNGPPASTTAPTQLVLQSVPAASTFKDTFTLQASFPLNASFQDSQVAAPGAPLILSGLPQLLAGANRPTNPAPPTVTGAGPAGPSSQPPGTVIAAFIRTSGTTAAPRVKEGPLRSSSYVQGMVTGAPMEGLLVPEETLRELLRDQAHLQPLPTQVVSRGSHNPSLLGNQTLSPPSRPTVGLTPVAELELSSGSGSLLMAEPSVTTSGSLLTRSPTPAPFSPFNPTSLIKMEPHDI
Chain of ETV1 (P50549 whole entry): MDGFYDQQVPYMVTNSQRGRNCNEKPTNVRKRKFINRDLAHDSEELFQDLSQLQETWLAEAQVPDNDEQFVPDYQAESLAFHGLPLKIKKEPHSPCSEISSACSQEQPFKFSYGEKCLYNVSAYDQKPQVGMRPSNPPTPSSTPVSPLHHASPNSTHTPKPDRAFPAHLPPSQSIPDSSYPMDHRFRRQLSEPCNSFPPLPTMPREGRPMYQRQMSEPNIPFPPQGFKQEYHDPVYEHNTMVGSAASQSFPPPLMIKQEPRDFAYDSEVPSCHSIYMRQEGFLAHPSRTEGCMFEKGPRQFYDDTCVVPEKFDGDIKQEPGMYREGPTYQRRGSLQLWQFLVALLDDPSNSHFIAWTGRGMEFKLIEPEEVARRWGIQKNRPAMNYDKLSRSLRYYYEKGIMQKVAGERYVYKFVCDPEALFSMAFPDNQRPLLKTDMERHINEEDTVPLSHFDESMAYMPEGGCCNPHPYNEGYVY
Chain of HSF1 (Q00613 whole entry): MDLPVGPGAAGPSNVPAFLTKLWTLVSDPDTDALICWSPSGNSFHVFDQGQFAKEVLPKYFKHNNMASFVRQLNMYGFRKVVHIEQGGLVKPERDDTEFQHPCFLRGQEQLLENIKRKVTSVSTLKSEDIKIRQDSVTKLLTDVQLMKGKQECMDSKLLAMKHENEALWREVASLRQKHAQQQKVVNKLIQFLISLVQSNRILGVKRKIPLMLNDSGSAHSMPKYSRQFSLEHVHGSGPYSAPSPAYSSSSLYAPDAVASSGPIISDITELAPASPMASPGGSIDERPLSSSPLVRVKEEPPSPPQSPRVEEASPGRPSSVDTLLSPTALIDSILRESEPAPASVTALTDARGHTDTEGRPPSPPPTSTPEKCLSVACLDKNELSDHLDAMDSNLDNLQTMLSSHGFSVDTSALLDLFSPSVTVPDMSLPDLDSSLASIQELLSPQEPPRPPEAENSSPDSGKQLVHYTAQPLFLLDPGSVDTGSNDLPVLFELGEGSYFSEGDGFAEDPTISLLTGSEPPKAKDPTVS
Chain of ETV6 (P41212 whole entry): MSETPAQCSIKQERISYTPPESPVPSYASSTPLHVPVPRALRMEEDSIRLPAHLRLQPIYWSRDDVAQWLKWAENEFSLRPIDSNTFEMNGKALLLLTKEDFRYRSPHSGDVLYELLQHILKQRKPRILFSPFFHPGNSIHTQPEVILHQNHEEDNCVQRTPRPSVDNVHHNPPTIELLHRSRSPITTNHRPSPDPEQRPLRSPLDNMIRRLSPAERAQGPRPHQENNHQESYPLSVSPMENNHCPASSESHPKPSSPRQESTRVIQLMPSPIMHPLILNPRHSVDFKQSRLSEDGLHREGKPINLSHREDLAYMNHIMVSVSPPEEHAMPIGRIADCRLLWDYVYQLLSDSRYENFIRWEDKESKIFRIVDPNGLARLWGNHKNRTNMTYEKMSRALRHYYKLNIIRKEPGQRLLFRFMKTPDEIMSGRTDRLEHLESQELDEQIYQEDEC
Chain of CRX (O43186 whole entry): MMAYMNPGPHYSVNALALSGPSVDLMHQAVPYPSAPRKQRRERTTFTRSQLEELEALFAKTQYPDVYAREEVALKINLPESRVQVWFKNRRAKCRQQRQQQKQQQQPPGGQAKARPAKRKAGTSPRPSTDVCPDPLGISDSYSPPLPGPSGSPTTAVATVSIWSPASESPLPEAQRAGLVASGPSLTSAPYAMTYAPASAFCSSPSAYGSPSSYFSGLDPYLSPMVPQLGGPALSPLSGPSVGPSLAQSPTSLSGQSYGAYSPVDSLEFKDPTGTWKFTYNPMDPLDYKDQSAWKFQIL

As for TTACCC, the binding signal with FEV was 1.36 fold enrichment (6-mer frequency, TF over GST control); with ETV5 it was 1.36 fold enrichment (6-mer frequency, TF over GST control); with HSF1, 1.43 fold enrichment (6-mer frequency, TF over GST control); with SPIC it was 1.4 fold enrichment (6-mer frequency, TF over GST control); with ELF4, 1.48 fold enrichment (6-mer frequency, TF over GST control); with ELK4, 1.38 fold enrichment (6-mer frequency, TF over GST control). Besides, the binding signal with ETV2 is 1.56 fold enrichment (6-mer frequency, TF over GST control); with ELF3 it was 1.14 fold enrichment (6-mer frequency, TF over GST control); with CRX, 1.95 fold enrichment (6-mer frequency, TF over GST control); in the assay with ETV1 it was 1.35 fold enrichment (6-mer frequency, TF over GST control); in the assay with ERF, 1.35 fold enrichment (6-mer frequency, TF over GST control); in the assay with ETV3L, 1.26 fold enrichment (6-mer frequency, TF over GST control). Besides, the binding signal in the assay with ETS2 is 1.42 fold enrichment (6-mer frequency, TF over GST control); in the assay with SPDEF, 1.33 fold enrichment (6-mer frequency, TF over GST control); in the assay with ETV7, 1.41 fold enrichment (6-mer frequency, TF over GST control); with ELF5, 1.43 fold enrichment (6-mer frequency, TF over GST control); in the assay with ETV3 it was 1.35 fold enrichment (6-mer frequency, TF over GST control); with ETV6, 1.29 fold enrichment (6-mer frequency, TF over GST control).
